Eleven compounds from the supplement of paper PMC6522484 can be followed below.

The test system of assay [1] is DLD1. In words: cell viability (CellTiter-Glo) relative to plate median (fraction of plate median); higher = more viable cells. The settings on record: 10 µM, treatment time 24 h. In a few lines:
(§1)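 Colorectal cancer cells expressing a stably transduced lentiviral TCF/Wnt firefly luciferase reporter were treated in 384-well plates with kinase inhibitor library compounds at a final 10 µM for 24 h. Firefly luciferase or CellTiterGlo luminescence was then read on parallel plates. Well signals were normalised to the plate median (webcellHTS2, additive, no log transformation) and averaged over two independent replicates.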

The test system of assay [2] is HCT116. The description is as above. The settings on record: 10 µM; treatment time 24 h; reporter: TCF4/Wnt. Put shortly:
as §1

The test system of assay [3] is SW480. The assay is described as above. The settings on record: 10 µM; treatment time 24 h; reporter: 7TFP. Put shortly:
as §1

The subject of assay [4] is DLD1. Kind of assay: TCF/Wnt firefly luciferase reporter signal relative to plate median (fraction of plate median); higher = higher Wnt reporter signal. The settings on record: 10 µM, treatment time 24 h. In a few lines:
as §1

Assay [5] concerns HCT116. The description is as above. The settings on record: 10 µM; treatment time 24 h; reporter: TCF4/Wnt. Put shortly:
as §1

In assay [6] the test system is SW480. The assay is described as above. The settings on record: 10 µM; treatment time 24 h; reporter: 7TFP. In a few lines: as §1

Molecules are shown by their SMILES. ± gives the standard deviation of the averaged measurements.

`COc1cccc(-c2cc(=O)c3ccccc3o2)c1N`: the cell viability in assay [1] (reporter: 7TFP) was determined as 1.24 ± 0.085; in assay [1] (reporter: TCF4/Wnt) it was 1.025 ± 0.0071; in assay [2], 1.19 ± 0.071; in assay [3], 1 ± 0.023. Further, the “TCF/Wnt firefly luciferase reporter signal” value in assay [4] (reporter: 7TFP) is 1.71 ± 0.2; in assay [4] (reporter: TCF4/Wnt), 1.62 ± 0.53; in assay [5], 1.25 ± 1; in assay [6], 1.27 ± 0.65.
Consider `COc1ccc2c(Oc3ccc(NC(=O)c4c(C)n(CC(C)(C)O)n(-c5ccccc5)c4=O)nc3)ccnc2c1`, for which the cell viability turned out to be 1.15 ± 0.19 in assay [1] (reporter: 7TFP), 1.01 ± 0.016 in assay [1] (reporter: TCF4/Wnt), 1.12 in assay [2] and 0.921 ± 0.08 in assay [3]. Further, the “TCF/Wnt firefly luciferase reporter signal” value in assay [4] (reporter: 7TFP) was determined as 0.92 ± 0.35; in assay [4] (reporter: TCF4/Wnt), 0.99 ± 0.057; in assay [5], 1.22 ± 0.078; in assay [6], 1.05 ± 0.078.
`Cc1cccc(-c2[nH]c(C(C)(C)C)nc2-c2ccc3nccnc3c2)n1`: the cell viability worked out at 1.14 ± 0.064 in assay [1] (reporter: 7TFP), 1.06 ± 0.14 in assay [1] (reporter: TCF4/Wnt), 1.17 ± 0.028 in assay [2] and 0.853 ± 0.043 in assay [3]. Further, the “TCF/Wnt firefly luciferase reporter signal” value in assay [4] (reporter: 7TFP) was determined as 1.1 ± 0.042; in assay [4] (reporter: TCF4/Wnt), 1.03 ± 0.12; in assay [5] it was 1.03 ± 0.14; in assay [6], 0.854 ± 0.17.
On to `O=c1sn(-c2cccc3ccccc23)c(=O)n1Cc1ccccc1` [Tideglusib], for which the cell viability in assay [1] (reporter: 7TFP) is 1.03 ± 0.081; in assay [1] (reporter: TCF4/Wnt), 0.9475 ± 0.005; in assay [2], 1.03 ± 0.067; in assay [3], 0.946 ± 0.0099. Further, the “TCF/Wnt firefly luciferase reporter signal” value is 1.32 ± 0.035 in assay [4] (reporter: 7TFP), 1.17 in assay [4] (reporter: TCF4/Wnt), 1.285 ± 0.0071 in assay [5] and 1.11 ± 0.064 in assay [6].
Consider `Nc1nc(N)c2nc(-c3cccc(O)c3)cnc2n1`, for which the cell viability came out at 1.09 ± 0.014 in assay [1] (reporter: 7TFP), 1.08 ± 0.021 in assay [1] (reporter: TCF4/Wnt), 0.97 ± 0.018 in assay [2] and 1.04 ± 0.064 in assay [3]. For the same compound, the “TCF/Wnt firefly luciferase reporter signal” value in assay [4] (reporter: 7TFP) worked out at 1.4 ± 0.26; in assay [4] (reporter: TCF4/Wnt), 1.15 ± 0.085; in assay [5], 1.33 ± 0.31; in assay [6], 1.34 ± 0.042.
Regarding `C=CC(=O)Nc1ccc2ncnc(Nc3ccc(OCc4cccc(F)c4)c(Cl)c3)c2c1`, the cell viability in assay [1] (reporter: 7TFP) was 1.02 ± 0.03; in assay [1] (reporter: TCF4/Wnt) it was 1.06 ± 0.085; in assay [2], 0.998 ± 0.017; in assay [3] it was 1 ± 0.07. In addition, the “TCF/Wnt firefly luciferase reporter signal” value in assay [4] (reporter: 7TFP) worked out at 0.691 ± 0.0099; in assay [4] (reporter: TCF4/Wnt), 0.879 ± 0.2; in assay [5], 0.686 ± 0.33; in assay [6], 1.09 ± 0.11.
With `Cc1ccc([N+](=O)[O-])cc1S(=O)(=O)N(C)/N=C/c1cnc2ccc(Br)cn12`, the cell viability in assay [1] (reporter: 7TFP) amounted to 0.887 ± 0.097; in assay [1] (reporter: TCF4/Wnt), 1.07 ± 0.078; in assay [2] it was 0.763 ± 0.23; in assay [3], 1.13 ± 0.11. Moreover, the “TCF/Wnt firefly luciferase reporter signal” value in assay [4] (reporter: 7TFP) was determined as 0.358 ± 0.074; in assay [4] (reporter: TCF4/Wnt), 0.239 ± 0.0014; in assay [5] it was 0.155 ± 0.059; in assay [6], 0.53 ± 0.24.
Take `Cc1nc(NC(=O)N2CCC[C@H]2C(N)=O)sc1-c1ccnc(C(C)(C)C(F)(F)F)c1`: the cell viability in assay [1] (reporter: 7TFP) was found to be 0.977 ± 0.047; in assay [1] (reporter: TCF4/Wnt), 0.996 ± 0.034; in assay [2], 0.938 ± 0.1; in assay [3], 1.09 ± 0.028. Further, the “TCF/Wnt firefly luciferase reporter signal” value stood at 0.558 ± 0.062 in assay [4] (reporter: 7TFP), 0.711 ± 0.13 in assay [4] (reporter: TCF4/Wnt), 0.985 ± 0.13 in assay [5] and 0.791 ± 0.024 in assay [6].
On to `CC[C@@H]1C(=O)N(C)c2cnc(Nc3ccc(C(=O)N[C@H]4CC[C@H](N5CCN(CC6CC6)CC5)CC4)cc3OC)nc2N1C(C)C` [BI6727 (Volasertib)], for which the cell viability in assay [1] (reporter: 7TFP) stood at 0.744 ± 0.32; in assay [1] (reporter: TCF4/Wnt), 0.894 ± 0.071; in assay [2], 0.554 ± 0.18; in assay [3], 0.995 ± 0.16. The “TCF/Wnt firefly luciferase reporter signal” value is 1.68 ± 0.18 in assay [4] (reporter: 7TFP), 1.98 ± 0.49 in assay [4] (reporter: TCF4/Wnt), 0.866 ± 0.0085 in assay [5] and 1.39 ± 0.27 in assay [6].
As for `CNC(=O)Nc1ccc(-c2nc(N3CC4CCC(C3)O4)c3cnn(C4CCC5(CC4)OCCO5)c3n2)cc1`, the cell viability in assay [1] (reporter: 7TFP) is 0.902 ± 0.088; in assay [1] (reporter: TCF4/Wnt) it was 0.998 ± 0.045; in assay [2], 0.805 ± 0.11; in assay [3], 1.16 ± 0.028. Moreover, the “TCF/Wnt firefly luciferase reporter signal” value is 0.356 ± 0.076 in assay [4] (reporter: 7TFP), 0.554 ± 0.12 in assay [4] (reporter: TCF4/Wnt), 0.617 ± 0.14 in assay [5] and 0.876 ± 0.1 in assay [6].
`Cc1[nH]c(/C=C2\C(=O)Nc3ccc(S(=O)(=O)Cc4c(Cl)cccc4Cl)cc32)c(C)c1C(=O)N1CCC[C@@H]1CN1CCCC1`: the cell viability in assay [1] (reporter: 7TFP) came to 0.691 ± 0.27; in assay [1] (reporter: TCF4/Wnt), 0.648 ± 0.43; in assay [2], 0.826 ± 0.33; in assay [3], 0.798 ± 0.34. The “TCF/Wnt firefly luciferase reporter signal” value in assay [4] (reporter: 7TFP) is 0.7 ± 0.36; in assay [4] (reporter: TCF4/Wnt), 0.868 ± 0.16; in assay [5], 0.7 ± 0.88; in assay [6] it was 1.21 ± 0.028.
